Ba/F3 V617F tox: reduced viability of JAK2V617F-dependent Ba/F3 cells, primary screen, JAK2V617F inhibitor project, cell-based, Ba/F3 EpoR-JAK2V617F, luminescence; AID 1446, 2008; inhibition, % at 5.6 µM; ATP luminescence; actives 1.1% (n = 220,000);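 active means inhibition above the campaign mean plus 3 SD over all tested compounds, cut at about 24% in these data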;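 further: cytokine-independent growth of Ba/F3 cells driven by EpoR plus mutant JAK2; 0% = DMSO-treated cells and 100% = JAK inhibitor I control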
APP transl inh: inhibitors of APP translation via 5'UTR reporter, primary screen, APP 5'UTR luciferase, SH-SY5Y cells; SH-SY5Y APP 5'UTR-luciferase reporter, luminescence; AID 1285, 2008; inhibition, % at 2 µM; actives 0.82% (n = 190,000);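 active means inhibition above a set limit, derived from the sample mean plus 3 SD, cut at about 45% in these data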
IEC-6 cytotox: cytotoxicity in IEC-6 intestinal epithelial cells, primary screen, cytotoxicity control for KLF5 inhibitor project, cell-based, luminescence; IEC-6 cytotoxicity, luminescence viability; inhibition, % at 5 µM; actives 0.78% (n = 290,000); AID 1825, 2009; in the data active means inhibition above about 22%;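 further: 0% = plate median of test compound wells and 100% = cytotoxic reference compound wells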
aSyn 5UTR inh: MLPCN primary screen, SNCA 5' untranslated region; alpha-synuclein 5'UTR reporter, inhibitor activity; inhibition, % (tested at 7.5 µM); actives 0.82% (n = 300,000); AID 1813, 2009; in the data active means inhibition above about 60%;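 further: H4 neuroglioblastoma cells stably carrying SNCA 5'UTR luciferase fusion; 0% = DMSO wells and 100% = positive control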
KLF5 inh: KLF5 expression inhibitors, primary screen, DLD-1 cells, luminescence; DLD-1 KLF5 promoter-luciferase reporter; inhibition, % at 5 µM; actives 0.23% (n = 290,000); AID 1700, 2009;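 active means inhibition above a per-plate limit of that plate's mean compound inhibition plus 3 SD, cut at about 60% in these data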;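 further: 0% = DMSO wells and 100% = LY294002 at 200 µM; higher means less KLF5 promoter-driven luciferase light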
BaF3 parental: parental Ba/F3 cell viability inhibition, counter-screen for JAK2V617F inhibitor project, murine pro-B, CellTiter-Glo luminescence | actives 1.1% (n = 220,000) | AID 1486, 2009 | inhibition, % at 5.6 µM | CellTiter-Glo ATP luminescence;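 active means inhibition above a per-campaign cutoff, the mean inhibition of all tested compounds plus 3 SD, cut at about 27% in these data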;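 further: 0% = DMSO wells and 100% = JAK Inhibitor I control wells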
Active calls of the source: *; / = no result given. Compounds with a hit are over-represented: about 2.2% of the library has one in this group of screens.

SMILES	Ba/F3 V617F tox	APP transl inh	IEC-6 cytotox	aSyn 5UTR inh	KLF5 inh	BaF3 parental
NCCOc1ccccc1-c1ccccc1	-0.5	9.3	1.0	12.8	-6.5	4.2
Cc1cccc(C(=O)O/N=C/c2c(N3CCOCC3)n(C)c3ccccc23)c1	-1.8	16.6	-1.7	71.7*	-19.6	-0.4
CN1/C(=C\P(=O)(N(C)C)N(C)C)C(C)(C)c2ccccc21	61.1*	-3.6	-5.4	17.5	-31.9	62.4*
CCCCN(CCCC)S(=O)(=O)c1ccc(C(=O)Nc2nnc(COC)o2)cc1	-1.1	-9.7	-0.2	61.7*	-19.3	7.7
C/C(=N\NC(=O)C1COc2ccccc2O1)c1ccccn1 (stereo unspecified)	0.4	44.9	2.4	98.2*	-14.9	6.0
CC#CC[N+](C)(C)CCCCCCCCCCCC	100.9*	-12.9	24.2*	8.4	23.6	80.9*
COc1cc2nc(SCc3ccc(F)cc3)n(Cc3cccs3)c(=N)c2cc1OC	-0.7	12.3	-2.8	1.9	3.2	8.9
CC1CCc2cc(F)ccc2N1C(=O)c1ccc2c(c1)OCO2 (stereo unspecified)	32.3*	-9.6	6.4	5.5	-1.2	35.9*
CCN(CC)S(=O)(=O)c1ccc(N2CCCC2)c(NC(=O)Cc2cc(OC)c(OC)c(OC)c2)c1	/	/	5.6	5.7	13.4	/
CC(C)n1cc(/C=C/c2cc[n+](C)cc2)c2ccccc21	/	/	9.6	-4.1	-11.5	/
COc1ccc(Br)cc1C(C[N+](=O)[O-])c1c(N)n(C)c(=O)n(C)c1=O (stereo unspecified)	66.2*	/	-1.7	22.5	-38.0	36.2*
CN(CC1COc2ccccc2O1)C(=S)Nc1ccccc1 (stereo unspecified)	1.5	-7.7	1.1	-19.8	-23.7	27.5*
CC(C)C/C(O)=C/c1nc2cc(Cl)ccc2oc1=O	7.3	9.3	0.9	-24.3	3.8	3.4
Fc1ccc(-c2nnc3ccccn23)cc1	1.2	-3.8	3.5	-11.6	-8.4	80.7*
O=C(CN1CCCCC1)NCCNc1ccc(C(F)(F)F)cc1[N+](=O)[O-]	4.0	-8.5	-2.5	-5.4	-26.4	6.2
CCOC(=O)NNC(=O)NCCCCCCNC(=O)NNC(=O)OCC	-2.9	/	-3.2	2.1	-22.2	-0.6
Cc1ccc(Cn2c(-c3nonc3N)nc3ccccc32)cc1	2.6	5.9	5.7	23.3	21.4	3.3
COc1ccccc1N1CCN(Cc2ccc(O)c3ncccc23)CC1	42.2*	90.3*	0.6	76.6*	9.9	36.9*
CC1=C(C(=O)OCc2ccccc2)C(c2ccccc2OS(=O)(=O)c2ccc([N+](=O)[O-])cc2)NC(=O)N1CCCC(=O)O (stereo unspecified)	/	/	/	-10.7	/	/
CCN(CC)S(=O)(=O)c1ccc(C)c(NC(=S)NC2CCCCC2)c1	-0.6	/	-0.7	2.3	-5.7	0.2
CCCCc1ccc(NC(=O)CSc2nnc(C)c(=O)n2N)cc1	/	/	4.4	6.9	-31.1	/
O=C(c1ccco1)N1CCN(C(=O)c2cnn(-c3ccc(Cl)cc3)c2C2CCNCC2)CC1	/	/	-6.6	6.3	-12.6	/
COC(=O)CCC(=O)NC(=S)Nc1sc(C)c(C)c1C(N)=O	75.0*	93.9*	40.5*	89.5*	57.9	71.3*
COc1ccc(C(=O)/C(C#N)=N/Nc2ccc([N+](=O)[O-])cc2)cc1	0.2	91.9*	17.7	102.1*	3.8	7.1
CCN1CCN(c2ccc(NC(=O)c3ccc(Br)o3)cc2)CC1	/	/	-3.4	-91.2	-93.3	/
SMILES	Ba/F3 V617F tox	APP transl inh	IEC-6 cytotox	aSyn 5UTR inh	KLF5 inh	BaF3 parental
COc1ccc(C(=O)Nc2ccc3[nH]ccc3c2)cc1OC	/	/	/	-134.2	/	/
Cc1cc(C(=O)N/N=C/c2ccc(C)s2)n[nH]1	/	/	4.8	-97.3	-67.3	/
CN1CCN(Cc2nc3ccccc3c(=O)n2Cc2nc(-c3cccc([N+](=O)[O-])c3)cs2)CC1	12.6	-6.4	13.2	/	-20.6	-2.8
CC(=O)c1c(C)[nH]c(C(=O)OCCOc2ccccc2)c1C	-2.9	-212.0	7.1	66.8*	-62.6	2.8
CCN(CC)S(=O)(=O)c1cc(C(=O)Nc2cccnc2Cl)ccc1Cl	2.1	-10.8	1.3	-7.9	-17.7	3.3
CC[n+]1c(C)n(-c2ccccc2)c2ccc(C(=O)OC)cc21	36.3*	-10.6	-2.8	-1.9	-4.7	54.6*
CCc1ccccc1NC(=O)CNC(=O)c1ccc(-n2cncn2)c([N+](=O)[O-])c1	/	/	/	-11.4	/	/
COc1ccccc1CNS(=O)(=O)c1cc2c3c(c1)C(C)C(=O)N3CCC2 (stereo unspecified)	/	/	0.9	16.0	-26.4	/
COc1ccc(C(=O)c2ccc3oc(-c4ccc(OC)cc4)c(C#CCCO)c3c2)cc1	/	/	/	12.3	/	/
COc1ccc(-n2c(-c3ccc(Cl)cc3)c[n+]3c2CCc2ccccc2-3)cc1	84.4*	-8.3	10.1	-15.3	-0.4	69.0*
CC(=O)N(c1ccccc1C)C1CCCC1	2.0	-9.7	1.0	-3.5	-54.6	4.3
CN(CC(=O)Nc1c(Cl)cccc1Cl)C(=O)c1cccn1C	/	/	1.7	22.5	-30.2	/
c1ccc(Oc2c3ccccc3nc3ccccc23)cc1	-1.8	/	0.0	-27.9	-29.1	-4.5
COc1ccc(/C=C/C2=CCN(Cc3ccc(OC)cc3)CC2)cc1	16.4	12.7	-5.3	11.5	5.4	37.7*
Cc1cc(C)c2c(CN3CCCCC3)cc(=O)oc2c1	/	/	2.5	-8.3	-21.2	/
CC1=NN(c2nc(-c3ccc(C)cc3)cs2)C(=O)C1N=Nc1ccccc1O (stereo unspecified)	-2.4	51.9*	0.2	63.3*	-13.6	7.8
CC(=O)Nc1ccc2c(c1)C(=O)c1ccccc1C2=O	3.1	-185.8	1.7	-185.3	-152.1	10.6
COc1ccc(C(=O)Nc2ccc(C)cn2)c(OC)c1	0.9	-23.6	-3.5	115.5*	54.4	5.5
CCc1noc(C)c1C(=O)Nc1ccc(S(=O)(=O)N2CCC(C)CC2)cc1	/	/	/	15.5	/	/
C(=N\Nc1nncc2ccccc12)/c1ccccn1	/	/	3.2	97.8*	56.2	/
O=C(Nc1nncs1)C1COc2ccccc2O1 (stereo unspecified)	-4.0	-12.7	-3.0	-39.2	-34.6	3.1
COc1cc2nc(N3CCN(c4cc(C)ccc4C)CC3)nc(N)c2cc1OC	/	/	10.5	94.5*	-37.8	/
CC(C)(C)c1nnc(N/N=C/c2cc(Br)ccc2O)n(N)c1=O	-0.2	80.5*	-3.1	115.5*	9.0	0.9
COc1cc(CNn2cnnc2)ccc1OCC(=O)NC1CCCCC1	-2.3	64.4*	6.1	-4.0	-27.4	0.7
CC(C)OCCCNc1ncnc2c1[nH]c1ccccc12	40.4*	0.7	9.3	-178.4	-10.0	51.7*
Clc1ccc(-c2c[n+](Cc3ccc(Cl)cc3Cl)c3n2CCCCC3)cc1	73.3*	/	6.0	8.0	-0.1	72.9*
